# Compounds without any hit were thinned out: in the full panel of roughly 79,000, 15% have a hit. Values without a mark were called inactive. Activity calls are given as the source filed them. No stated cut-off is given here; in the data, active means growth inhibition above about 70%; inactive means the rest. Residues, ends and D or L forms follow the SMILES beside them. *: point of attachment. Fmoc = O=C(OCC1c2ccccc2-c2ccccc21)*; Boc = CC(C)(C)OC(=O)*
# Test: NCI Yeast Anticancer Drug Screen. Data for the rad14 strain (AID 159);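 further: 0% = growth of vehicle-treated control cultures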
# Details: S. cerevisiae rad14 strain growth inhibition; at 33.0 µM; stronger effect = higher value
# Procedure, shortened: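 DNA repair-defective yeast, compound-exposed; % growth inhibition derived by comparison with vehicle-treated controls.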
row,Structure (SMILES),growth inhibition
1,O=C1C=C(Br)C(=O)c2ccccc21,99% (active)
2,C[N+](C)([O-])CCCNc1c2ccccc2nc2cccc([N+](=O)[O-])c12,96% (active)
3,Cc1cccc2c(NCCCN(C)C)c3c([N+](=O)[O-])ccc(C)c3nc12,99% (active)
4,OC1(c2ccccc2)C2CC=CC2C1(c1ccccc1)c1ccccc1 (stereo not drawn),0%
5,C[n+]1c(-c2ccc(/C=N/NC(=O)c3ccc(C(=O)N/N=C/c4ccc(-c5cn6ccccc6[n+]5C)cc4)cc3)cc2)cn2ccccc21,66%
6,CCN(CC)CCC(=O)Nc1ccc2sc3ccccc3c(=O)c2n1,34%
7,O=[N+]([O-])c1ccc2nc(=S)[nH]n2c1,12%
8,O=C(c1ccccc1)[C@H]1Nc2ccc(Cl)cc2[C@H]2OCCC[C@@H]12,31%
9,COc1cc([N+](=O)[O-])c2ncccc2c1Br,49%
10,CC(C)(C)OC(=O)NCCCCC(NC(=O)C(Cc1c[nH]c2ccccc12)NC(=O)OCC1c2ccccc2-c2ccccc21)C(=O)O (stereo not drawn) (Fmoc-Trp-Lys(Boc)-OH; configuration not given here),28%

# Same assay, conditions: S. cerevisiae rad14 strain growth inhibition; at 100.0 µM; stronger effect = higher value
row,Structure (SMILES),growth inhibition
1,CC(C)C(=O)CC(Sc1ccc(N)cc1)c1ccccc1 (stereo not drawn),46%
2,CC(C)OP(=O)(OC(C)C)/C(Cl)=N/Nc1ccc([N+](=O)[O-])cc1,80% (active)
3,O=[N+]([O-])c1cc(Cl)ccc1S(=O)(=O)c1ccc(Cl)cc1[N+](=O)[O-],81% (active)
4,CCCCCCNCCCNc1c2cc(OC)ccc2nc2cccc([N+](=O)[O-])c12,99% (active)
5,N#CCC(=O)N/N=C(\c1ccccc1)C(c1ccccc1)C1(O)C(=O)Nc2c(Cl)ccc(Cl)c21 (stereo not drawn),39%
6,CN(C)CCNCCCNc1c2ccccc2nc2cccc([N+](=O)[O-])c12,97% (active)
7,CCC[CH2][Ge]([CH2]CCC)([CH2]CCC)[O]C(=O)C(O)c1ccccc1 (stereo not drawn),99% (active)
8,COc1ccc(-c2cc(-c3cc(C)cc(Cl)c3O)nc3[nH]c(=S)[nH]c(=S)c23)cc1,89% (active)
9,O=[N+]([O-])c1ccc(/C=C\c2ccc3c(c2)OCO3)c([N+](=O)[O-])c1,80% (active)
10,O=C1c2ccccc2N2OC3(N4CCCC4)CCCCC3C12c1ccccc1 (stereo not drawn),98% (active)
11,CC(C)OC(=O)NNc1cc(Cl)ccc1Cl,99% (active)
12,CC1(C)OC(=O)C(=Cc2ccc([N+](=O)[O-])s2)C(=O)O1,99% (active)
13,CCN(CC)CCCNc1ccc([N+](=O)[O-])c2nc3ccc(OC)cc3c(NCCCN(CC)CC)c12,1%
14,COc1cccc(/C=C2\S/C(=N/Nc3nc(-c4ccc([N+](=O)[O-])cc4)cs3)NC2=O)c1O,43%
15,OC(Cc1cccc2ccccc12)CN1CCC(c2ccccc2)CC1 (stereo not drawn),98% (active)
16,O=[N+]([O-])c1cc[n+]([O-])c(Cl)c1,100% (active)
17,CCCNC(=O)OCc1c(COC(=O)NCCC)c(-c2ccc(Cl)c(Cl)c2)n2c1CCC2,73% (active)

row,Structure (SMILES),growth inhibition
1,CC1(C)CC(=O)C(C(=O)Nc2cccs2)=C(O)C1,98% (active)
2,O=C(NO)c1coc2ccccc2c1=O,1%
3,COc1ccc(C(C)c2cc3c(cc2OCC(C)=O)OCO3)cc1 (stereo not drawn),38%
4,CCS(=O)(=O)Nc1ccc(Nc2c3ccccc3nc3ccccc23)c(OC)c1,74% (active)
5,O=S(=O)(c1ccccc1)N1CN2CN(C1)CN(S(=O)(=O)c1ccccc1)C2,-26%
6,CC1=NN(C(=O)c2ccccc2O)C(=O)/C1=C/c1ccco1,96% (active)
7,O=C1C=C(Br)C(=O)c2ccccc21,99% (active)
8,C[N+](C)([O-])CCCNc1c2ccccc2nc2cccc([N+](=O)[O-])c12,96% (active)
9,Cc1cccc2c(NCCCN(C)C)c3c([N+](=O)[O-])ccc(C)c3nc12,98% (active)
10,OC1(c2ccccc2)C2CC=CC2C1(c1ccccc1)c1ccccc1 (stereo not drawn),19%
11,C[n+]1c(-c2ccc(/C=N/NC(=O)c3ccc(C(=O)N/N=C/c4ccc(-c5cn6ccccc6[n+]5C)cc4)cc3)cc2)cn2ccccc21,60%
12,CCN(CC)CCC(=O)Nc1ccc2sc3ccccc3c(=O)c2n1,25%
13,O=[N+]([O-])c1ccc2nc(=S)[nH]n2c1,59%
14,O=C(c1ccccc1)[C@H]1Nc2ccc(Cl)cc2[C@H]2OCCC[C@@H]12,83% (active)
15,COc1cc([N+](=O)[O-])c2ncccc2c1Br,55%
16,CC(C)(C)OC(=O)NCCCCC(NC(=O)C(Cc1c[nH]c2ccccc12)NC(=O)OCC1c2ccccc2-c2ccccc21)C(=O)O (stereo not drawn) (Fmoc-Trp-Lys(Boc)-OH; configuration not given here),70% (active)

# Test: NCI Yeast Anticancer Drug Screen. Data for the sgs1 mgt1 strain (AID 161);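 further: 0% = growth of cultures given vehicle only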
# Details: S. cerevisiae sgs1 mgt1 strain, at 5.0 µM (retest, dose inferred, filed as 0.5), stronger effect = higher value
# Procedure, shortened: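 Test agents were incubated with a DNA-repair-mutant yeast strain. Growth was then read and compared against vehicle-treated controls.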
row,Structure (SMILES),growth inhibition
1,CC(C)C(=O)CC(Sc1ccc(N)cc1)c1ccccc1 (stereo not drawn),-26%
2,CC(C)OP(=O)(OC(C)C)/C(Cl)=N/Nc1ccc([N+](=O)[O-])cc1,6%
3,O=[N+]([O-])c1cc(Cl)ccc1S(=O)(=O)c1ccc(Cl)cc1[N+](=O)[O-],16%
4,CCCCCCNCCCNc1c2cc(OC)ccc2nc2cccc([N+](=O)[O-])c12,88% (active)
5,N#CCC(=O)N/N=C(\c1ccccc1)C(c1ccccc1)C1(O)C(=O)Nc2c(Cl)ccc(Cl)c21 (stereo not drawn),4%
6,CN(C)CCNCCCNc1c2ccccc2nc2cccc([N+](=O)[O-])c12,73% (active)
7,CCC[CH2][Ge]([CH2]CCC)([CH2]CCC)[O]C(=O)C(O)c1ccccc1 (stereo not drawn),97% (active)
8,COc1ccc(-c2cc(-c3cc(C)cc(Cl)c3O)nc3[nH]c(=S)[nH]c(=S)c23)cc1,-13%
9,O=[N+]([O-])c1ccc(/C=C\c2ccc3c(c2)OCO3)c([N+](=O)[O-])c1,11%
10,O=C1c2ccccc2N2OC3(N4CCCC4)CCCCC3C12c1ccccc1 (stereo not drawn),-9%
11,CC(C)OC(=O)NNc1cc(Cl)ccc1Cl,17%
12,Cc1oc2ccccc2c(=O)c1Cn1nnc2ccccc21,-1%
13,CC1(C)OC(=O)C(=Cc2ccc([N+](=O)[O-])s2)C(=O)O1,56%
14,CCN(CC)CCCNc1ccc([N+](=O)[O-])c2nc3ccc(OC)cc3c(NCCCN(CC)CC)c12,-8%
15,COc1cccc(/C=C2\S/C(=N/Nc3nc(-c4ccc([N+](=O)[O-])cc4)cs3)NC2=O)c1O,0%
16,OC(Cc1cccc2ccccc12)CN1CCC(c2ccccc2)CC1 (stereo not drawn),51%
17,C1=CCN([B-](c2ccccc2)[C+]2CCCCC2)C=C1,-5%
18,O=[N+]([O-])c1cc[n+]([O-])c(Cl)c1,1%

row,Structure (SMILES),growth inhibition
1,CCCNC(=O)OCc1c(COC(=O)NCCC)c(-c2ccc(Cl)c(Cl)c2)n2c1CCC2,30%
2,CC1(C)CC(=O)C(C(=O)Nc2cccs2)=C(O)C1,-5%
3,O=C(NO)c1coc2ccccc2c1=O,15%
4,COc1ccc(C(C)c2cc3c(cc2OCC(C)=O)OCO3)cc1 (stereo not drawn),-4%
5,O=S(=O)(c1ccccc1)N1CN2CN(C1)CN(S(=O)(=O)c1ccccc1)C2,-11%
6,CC1=NN(C(=O)c2ccccc2O)C(=O)/C1=C/c1ccco1,2%
7,O=C1C=C(Br)C(=O)c2ccccc21,57%
8,C[N+](C)([O-])CCCNc1c2ccccc2nc2cccc([N+](=O)[O-])c12,41%
9,Cc1cccc2c(NCCCN(C)C)c3c([N+](=O)[O-])ccc(C)c3nc12,12%
10,OC1(c2ccccc2)C2CC=CC2C1(c1ccccc1)c1ccccc1 (stereo not drawn),16%
11,C[n+]1c(-c2ccc(/C=N/NC(=O)c3ccc(C(=O)N/N=C/c4ccc(-c5cn6ccccc6[n+]5C)cc4)cc3)cc2)cn2ccccc21,24%
12,CCN(CC)CCC(=O)Nc1ccc2sc3ccccc3c(=O)c2n1,-22%
13,O=[N+]([O-])c1ccc2nc(=S)[nH]n2c1,-58%
14,O=C(c1ccccc1)[C@H]1Nc2ccc(Cl)cc2[C@H]2OCCC[C@@H]12,-18%
15,COc1cc([N+](=O)[O-])c2ncccc2c1Br,26%
16,O=S(=O)(c1cccc(C(F)(F)F)c1)N1c2ccccc2-n2cccc2C1c1cccnc1 (stereo not drawn),18%
17,CC(C)(C)OC(=O)NCCCCC(NC(=O)C(Cc1c[nH]c2ccccc12)NC(=O)OCC1c2ccccc2-c2ccccc21)C(=O)O (stereo not drawn) (Fmoc-Trp-Lys(Boc)-OH; configuration not given here),-13%
